About 27,000 (9.3%) of roughly 290,000 compounds were called active. Cut-off read from the data, not from the text of the source: active = inhibition mostly above about 28% (no sharp cut-off); inactive = mostly below about 43%. This excerpt belongs to a sample that is enriched for actives.

The assay in a line: A qHTS for Small Molecule Inhibitors of Shiga Toxin. Note: 0% is about no effect. The note with it: Vero cells, Shiga toxin protein synthesis inhibition reporter; at 38.7 µM, active compounds read high. Background: In qHTS, concentration-response curves come from the screen itself.
By inhibition is commonly meant the drop in the measured response relative to a control, in per cent. With `O=C(NCCc1ccccn1)c1nc(Cn2cc([N+](=O)[O-])cn2)no1`, the inhibition was -5.12% (inactive).

`Cc1ccc2c(=O)cc(C(=O)NCCc3ccc(S(N)(=O)=O)cc3)oc2c1C`: the inhibition was 3.06% (inactive).

Consider `O=C(Cn1cnc2ccccc21)Nc1ccccc1-c1ccccc1`, for which the inhibition was -2.99% (inactive).

In the case of `Cc1ccccc1N1CC(C(=O)Nc2nnc(SCCC3OCCO3)s2)CC1=O` (stereo unspecified), the inhibition was -4.6% (inactive).

As for `CC(CN1CCOCC1)OC(=O)c1ccc(Cl)cc1Cl` (stereo unspecified), the inhibition is 38.1% (inactive).

Take `OC(CNC1CCCC1)COc1ccc(F)cc1` (stereo unspecified): the inhibition was -14% (inactive).

On to `COc1ccc(-c2ccc(OC)c(C3C4C=CCC(C)C4C(=O)N3Cc3ccccc3)c2)cc1C` (stereo unspecified), for which the inhibition was 31.9% (inactive).

As for `Cc1ccc(CC(=O)Nc2ccc(OC(F)F)c(Cl)c2)cc1C`, the inhibition was -4.66% (inactive).

`CC1(C)CC(=O)C/C(=N\NC(=O)c2cccs2)C1`: the inhibition was 18.8% (inactive).

As to `COc1ccc(C(=O)NC2=NCCS2)c(OC)c1`, the inhibition is 42% (active).

On to `O=C(NC1CC1)c1ccc2c(c1)NC(=O)c1ccccc1S2`, for which the inhibition is 13.2% (inactive).

Take `CCOC(=O)c1cc2ccccc2n1CC(=O)c1ccccc1`: the inhibition is 3.23% (inactive).

`COc1ccc(OCc2cc(C(=O)NCC3(C)COC3)no2)c(Cl)c1`: the inhibition is 75.4% (active).

On to `CSc1ncc(C(=O)NCCCc2ccccc2)c(C)n1`, for which the inhibition was 28.3% (inactive).

As for `CC(CC(=O)O)C(=O)c1ccc(Cl)c([N+](=O)[O-])c1` (stereo unspecified), the inhibition is -9.51% (inactive).

`CCc1cc2c(=O)n(-c3ccccc3)c(SCC(=O)O)nc2s1`: the inhibition was -7.15% (inactive).

Take `COc1cccc(C(=O)Nc2nnc(S(=O)(=O)N3CCCCC3)s2)c1`: the inhibition is 6.87% (inactive).

`COc1ccc2c(c1)cc1n2CCN=C1NN`: the inhibition is 170% (active).

With `Cc1nc(N)nc(SCc2ccc([N+](=O)[O-])cc2)c1N`, the inhibition was -4.97% (inactive).

Regarding `S=C(Nc1cccnc1)Nc1ccccn1`, the inhibition is -1.64% (inactive).

For the compound `CCn1c(C)cc(=O)cc1-c1ccc(Cl)cc1`, the inhibition is -5.82% (inactive).

In the case of `Cc1cc(/C=C2/SC(=O)N(CC(=O)N3CCCC3)C2=O)c(C)n1C`, the inhibition is -6.33% (inactive).

Take `CC(C)NC(=O)C(=O)N/N=C/c1ccco1`: the inhibition is -4.96% (inactive).

Consider `O=C(Cc1c(F)cccc1Cl)N1CCN(C(=O)c2ccco2)CC1`, for which the inhibition was -5.75% (inactive).

For the compound `CC1(C)c2[nH]c3ccccc3c2C[C@H]2C(=O)N(N)CC(=O)N21`, the inhibition was 11.8% (inactive).

For `O=C(CN1CCN(CC(=O)Nc2ccc3c(c2)OCO3)CC1)Nc1ccc(F)cc1`, the inhibition was -14.4% (inactive).

`O=C(Nc1cccnc1)c1cc2cc(Br)ccc2oc1=O`: the inhibition was 28.7% (inactive).

As for `COc1cc(/C=N/Nc2nc3ccccc3s2)ccc1O`, the inhibition was 62.5% (active).

For `COc1ccc(-c2nnc3n2CCCCC3)cc1`, the inhibition is 5.25% (inactive).

Turning to `O=C(Nc1cccc(OC(=O)N2CCCCC2)c1)N1CCOCC1`, the inhibition was -5.26% (inactive).

In the case of `COC(=O)c1ccc(CSc2nc3cc(Cl)ccc3o2)cc1`, the inhibition is -12.3% (inactive).

Consider `Cc1nnc(OCC(=O)NCCC2=CCCCC2)c2ccccc12`, for which the inhibition is -1.67% (inactive).

Turning to `COc1cc(SC)ccc1C(=O)Nc1nc(C)cs1`, the inhibition was -19.5% (inactive).

As to `COc1ccc(N(CC(=O)Nc2cc(OC)cc(OC)c2)S(=O)(=O)c2c(C)n[nH]c2C)cc1`, the inhibition was 5.74% (inactive).

With `C(=N\n1cnnc1)/c1cccnc1`, the inhibition was 2.15% (inactive).

On to `CCN(C(=O)CSc1ncn[nH]1)c1cccc2ccccc12`, for which the inhibition was 9.31% (inactive).

Turning to `CSCc1ccc(C(=O)Nc2cc(C)cc(C)c2)cc1`, the inhibition was 39% (active).

Consider `O=C(NC(=O)c1cc(OCC(F)(F)F)ccc1OCC(F)(F)F)Nc1ccccc1`, for which the inhibition is 27.7% (inactive).

In the case of `CC1CCN(S(=O)(=O)c2ccc3c(ccn3CC(=O)O)c2)CC1`, the inhibition was -22.5% (inactive).

For the compound `O=C1/C(=C/c2cccs2)SC(=S)N1C1CCS(=O)(=O)C1` (stereo unspecified), the inhibition is -16.1% (inactive).

Take `CC(=O)c1cccc(NC(=O)COc2ccc(S(=O)(=O)N3CCOCC3)cc2)c1`: the inhibition was -10.1% (inactive).

For `O=C(c1c(F)cccc1F)N1CCN(S(=O)(=O)c2ccc3c(c2)OCCO3)CC1`, the inhibition was 2.06% (inactive).

As to `COC(=O)CN1C(=O)[C@H]2[C@@H](/C=C/c3ccccc3)N3C(=O)CN(Cc4ccccc4)C(=O)[C@@]3(Cc3ccccc3)[C@H]2C1=O`, the inhibition is -2.54% (inactive).

For the compound `CCOc1ccc(C(C(=O)NC2CCCC2)N(C(=O)c2snc(C(N)=O)c2N)C2CCCC2)cc1` (stereo unspecified), the inhibition is 12.4% (inactive).

Turning to `CCCc1ccc(OCC(O)CN2CCN(CCO)CC2)cc1` (stereo unspecified), the inhibition was -3.37% (inactive).

In the case of `Cc1ccc(Nc2nc(N3CCOCC3)nc(N3CCOCC3)n2)cc1Cl`, the inhibition was 5.42% (inactive).

With `Cc1ccc(CNC(=O)[C@@H](NC(=O)Cc2ccccc2)C(C)C)cc1`, the inhibition is -12.1% (inactive).

Regarding `Cc1nc2nc(SCC(=O)Nc3cccc(F)c3)[nH]c2cc1Br`, the inhibition is 6.55% (inactive).

Regarding `Cc1ccc(NC(=O)CSc2cccc3cccnc23)c(C)c1`, the inhibition was 21.1% (inactive).

Consider `COc1ccc(-n2nnnc2-c2nc3ccccc3s2)cc1`, for which the inhibition was 77.2% (active).

For `CCc1ccccc1OCC(=O)Nc1ccc2c(c1)OCCO2`, the inhibition was 54.9% (active).

For `Cc1nn(Cc2ccc(Cl)c(Cl)c2)c(C)c1NC(=O)c1cc(C2CC2)on1`, the inhibition was 12.5% (inactive).

Consider `COc1ccc(CC(=O)N/N=C/c2cc([N+](=O)[O-])cc(Br)c2O)cc1`, for which the inhibition is -3.43% (inactive).

As for `COC(=O)c1cc(-c2cccs2)nc2ccccc12`, the inhibition is -1.63% (inactive).

Regarding `Cc1ccc(C(=O)N/C(=C\c2cn(C)c3ccccc23)C(=O)N2CCN(C)CC2)cc1`, the inhibition is -1.79% (inactive).

As to `Cc1cccn2c(=O)c3cc(C(=O)NCCN4CCOCC4)c(=N)n(Cc4cccnc4)c3nc12`, the inhibition was -22.4% (inactive).

`Cc1c(Cl)c([N+](=O)[O-])nn1CC(=O)NCCCN1CCOCC1`: the inhibition was -6.5% (inactive).

As to `Cc1cc(Nc2ccccc2)n(C(=O)c2ccc(N)cc2)n1`, the inhibition was 47.2% (active).

Consider `CC(C)N1CCc2c(sc(NC(=O)Cc3ccccc3)c2C#N)C1`, for which the inhibition was 2.11% (inactive).

As for `Cc1ccc(C(=O)N2CCC(n3nccc3NC(=O)Nc3cccc(F)c3)CC2)cn1`, the inhibition is -8.38% (inactive).

In the case of `CCOC(=O)C1CCCN(C(=O)c2cncc(Br)c2)C1` (stereo unspecified), the inhibition was -10.3% (inactive).

Consider `CC(C)=CCN1CCN(Cc2cc3ccccc3[nH]2)CC1CCO` (stereo unspecified), for which the inhibition is 1.5% (inactive).

As for `Cc1ccc(C2CC2C(=O)NN)cc1` (stereo unspecified), the inhibition was -15.4% (inactive).

For the compound `O=C(NCCc1ccccc1Cl)C1CCC(=O)N(CCCc2ccccc2)C1` (stereo unspecified), the inhibition is -7.04% (inactive).

For `N#CC1(NC(=O)COC(=O)CCN=C2NS(=O)(=O)c3ccccc32)CCCCC1`, the inhibition is 12.6% (inactive).

For `COc1ccc(S(=O)(=O)Nc2ccc3c(c2)OCO3)cc1Cl`, the inhibition is -1.27% (active).

Turning to `COc1ccccc1-c1cc(C(=O)NCCCn2ccnc2)no1`, the inhibition was 24.1% (inactive).

On to `O=C(CSc1nnnn1C1CCCC1)N1CCCCC1`, for which the inhibition is 110% (active).

For `CCCc1cc(=O)oc2cc(OCC(=O)Nc3ccc(CN4CCOCC4)cc3)c(Cl)cc12`, the inhibition is -1.59% (inactive).

Regarding `CN(C)c1ccc(N/C=C/C(=O)C(F)(F)F)cc1`, the inhibition was 71.1% (inactive).

Turning to `O=C(Nc1nnc(CCc2ccccc2)s1)C1CCCO1` (stereo unspecified), the inhibition is 39.5% (inactive).

As for `Cc1ccc(S(=O)(=O)N2CCC(C)CC2)cc1C(=O)NCc1ccccn1`, the inhibition was 5.07% (inactive).

Regarding `Cc1nc2ccc(N3CCN(C)CC3)cc2nc1C`, the inhibition was 41.4% (active).

In the case of `Cc1cc(N(C)C)nc(Cl)n1`, the inhibition is -9.68% (inactive).

Take `O=C(CN(C(=O)c1csnn1)c1cccc(Cl)c1)NC1CCCC1`: the inhibition is 13.6% (inactive).

In the case of `COc1ccc2nc(NC(=O)NC3CCCCC3)sc2c1`, the inhibition was 96.4% (active).

For the compound `Cc1cccc(C(=O)N2CCC(c3nc4ccccc4s3)CC2)c1`, the inhibition was -12.1% (inactive).

`CCCN(CCC)C(=S)Nc1cc(C(=O)OC)ccc1C(=O)OC`: the inhibition was -14.3% (inactive).

For `CCCOc1cccc(C(=O)Nc2nnn(CCC)n2)c1`, the inhibition is 103% (active).

As to `CCCn1c(C2CCCN2c2nc(-c3ccc(C)cc3)cs2)nc2cc(Cl)c(N3CCCCC3)cc21` (stereo unspecified), the inhibition is 26.1% (inactive).

With `N#Cc1ccc(CSc2nnc(-c3ccccn3)n2-c2ccc(Cl)cc2)cc1`, the inhibition is 9.81% (inactive).

Consider `Cc1ccc2nc(-c3ccc(NC(=O)c4cccnc4)cc3)oc2c1`, for which the inhibition was 142% (active).

On to `CN(Cc1ccco1)S(=O)(=O)c1nnc(NC(=O)c2ccccc2)s1`, for which the inhibition is 38.9% (inactive).

Take `O=C1c2ccccc2S(=O)(=O)N1Cc1c(F)cccc1Cl`: the inhibition is -12.9% (inactive).

As for `O=c1[nH]c2cccnc2n1-c1ccc([N+](=O)[O-])cc1`, the inhibition was 6.32% (inactive).

Regarding `Cc1cccc2c1cnn2C(=O)CCC(=O)NC1CCCCC1`, the inhibition is -4.08% (inactive).

With `CSCCC(NS(=O)(=O)c1ccccc1F)C(=O)N1CC=C(c2ccccc2)CC1` (stereo unspecified), the inhibition was -9.3% (inactive).

`CCOC(=O)c1cc2cc3ccccc3cc2oc1=O`: the inhibition is 43.1% (active).

Turning to `Cc1ccc2c(c1)NCC(C(=O)NC1CCC(C)CC1)O2` (stereo unspecified), the inhibition was 64.8% (active).

Take `CSCC[C@H](NC(=O)N1CCn2c1nc1ccccc12)C(=O)NCc1ccc2c(c1)OCO2`: the inhibition is -0.771% (inactive).

For `COc1ccc(NC(=O)CSc2nc(C)cs2)cc1`, the inhibition is 66.4% (active).

In the case of `COCCn1c(SCC(=O)Nc2nc(C)cs2)nnc1C(C)C`, the inhibition is -5.99% (inactive).

With `COc1cc(-c2cc(C(=O)OCC(=O)Nc3ccc4c(c3)OCO4)c3ccccc3n2)cc(OC)c1OC`, the inhibition was 3.34% (inactive).

For the compound `COc1ccc(C2CC(c3ccccc3)=NN2C(=O)CSc2nccc(=O)[nH]2)cc1` (stereo unspecified), the inhibition is 50.8% (active).

`CN1CCN(S(=O)(=O)c2cccc(C(=O)Nc3cccc(S(N)(=O)=O)c3)c2)CC1`: the inhibition is 13.4% (inactive).

In the case of `O=C(CN1CCN(c2ccccn2)CC1)NC1CCCCC1`, the inhibition was -9.42% (inactive).

The values are drawn from PubChem BioAssay AID2315 (National Center for Advancing Translational Sciences (NCATS), 2010).
